The list is not random: actives were taken first. Their share in the collection is about 3.9%.
CCHF vOTU inh: blocks the CCHF virus ovarian tumor domain protease | inhibition, % at 11.5 µM | CCHFV vOTU protease, Pep-AMC fluorescence | 370,000 tested, 0.55% active | AID 651958
GDH-TPI counter: GDH-TPI coupled enzyme inhibition counter-screen | GDH-TPI coupled enzyme counterscreen, NADH absorbance | inhibition, % at 4.8 µM | 360,000 tested, 1.2% active | AID 588335
BH1578 lux ind: inducers of Vibrio cholerae quorum light production without autoinducers; 350,000 tested, 0.16% active; AID 588436; V. cholerae BH1578 lux reporter, luminescence, 6 h; activation, % at 18.7 µM; in the data active = activation mostly above about 9.7%, no sharp cut-off
Mtb FBA inh: inhibitors of M. tuberculosis fructose-bisphosphate aldolase | 360,000 tested, 2.3% active | P9WQA3 | inhibition, % at 1 µM | purified M. tuberculosis FBA, fluorescence read-out | AID 588726; in the data active = inhibition above about 27%
Target sequence (P9WQA3 whole entry, looked up): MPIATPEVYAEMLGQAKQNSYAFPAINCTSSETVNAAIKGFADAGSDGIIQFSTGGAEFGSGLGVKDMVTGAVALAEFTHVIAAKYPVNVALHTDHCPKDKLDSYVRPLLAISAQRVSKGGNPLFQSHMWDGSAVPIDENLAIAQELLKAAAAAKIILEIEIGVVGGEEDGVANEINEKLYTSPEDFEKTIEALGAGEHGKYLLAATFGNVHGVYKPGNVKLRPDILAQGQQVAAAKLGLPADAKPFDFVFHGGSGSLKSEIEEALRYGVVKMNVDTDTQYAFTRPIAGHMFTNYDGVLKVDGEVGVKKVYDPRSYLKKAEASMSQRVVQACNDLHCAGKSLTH
Each line names hits and unclear results; the compound was inactive in the other large screens. Rule as the data show it, unless noted: active = inhibition above about 30%; inactive = the rest.

O=c1[nH]c(=S)n(Cc2ccco2)c(O)c1C=NCc1cccs1	GDH-TPI counter 34.0
CC(=O)Nc1cccc(-c2nc3ccc(NC(C)=O)cc3s2)c1	Mtb FBA inh active
COc1ccc(CN(C)CC(O)COc2ccc(C(=O)c3ccccc3)cc2)c(OC)c1OC (stereo not drawn)	none
COc1c(C=O)c2c(c(OC)c1OC)-c1ccc(OC)c(=O)cc1C(NC(C)=O)CC2 (stereo not drawn)	GDH-TPI counter 31.9
O=C(NN=Cc1ccc(N(CCCl)CCCl)cc1)c1cccc([N+](=O)[O-])c1	none
Cn1cc(C(=O)C(=O)N2CCOCC2)c2ccccc21	GDH-TPI counter 30.9
CC(=O)Oc1cc2oc(=O)c3c(c2cc1Cl)CCC3	Mtb FBA inh active
COc1ccc(Oc2c(C)oc3c(CN(C)C)c(O)ccc3c2=O)cc1	Mtb FBA inh 43
Cc1cc(=O)oc2c3c(cc(OCC(=O)NC(C)C)c12)OC(C)(C)CC3	Mtb FBA inh active
O=C(NCCCN1CCOCC1)c1sc2cc([N+](=O)[O-])ccc2c1Cl	Mtb FBA inh 53.9 (no result: CCHF vOTU inh)
CCN(CC)CCCNc1oc(-c2ccc(OC)c(OC)c2)nc1C#N	Mtb FBA inh 163.7
Cc1ccc(NC(=O)COC(=O)C(NS(=O)(=O)c2ccc(Cl)cc2)C(C)O)cc1C (stereo not drawn)	none
Cc1ccnc(NC(=O)c2ccc(OCc3c(C)noc3C)cc2)c1	none
O=C1c2ccccc2NC(c2ccc(-c3cccc([N+](=O)[O-])c3)o2)N1O (stereo not drawn)	none
COc1cc2cc(C(=O)N3CC(COS(C)(=O)=O)c4ccc(O)cc43)[nH]c2c(OC)c1OC (stereo not drawn)	GDH-TPI counter 38.8 (no result: CCHF vOTU inh)
Cc1cc(C)n2nc(SCc3ccccc3C(=O)O)nc2n1	none
Nc1nc(NCc2ccc(Cl)cc2)nc(NCCO)c1[N+](=O)[O-]	GDH-TPI counter 37.5
c1cc2c(cc1C1CCCN1)OCCCO2 (stereo not drawn)	none
CC1CC(OCC(O)CN2CCN(Cc3ccccc3)CC2)CC(C)(C)C1 (stereo not drawn)	none
CCOC(=O)C[n+]1c(C)sc2ccc(OC)cc21	none (no result: CCHF vOTU inh)
CCOC(=O)/C(=N\Nc1ccccc1)S(=O)(=O)c1ccccc1	GDH-TPI counter 31
COc1ccc(N2CCN(C(CNC(=O)c3ccc4c(c3)OCO4)c3cccnc3)CC2)cc1 (stereo not drawn)	BH1578 lux ind active
COc1cc(/C=C2\S/C(=N/S(=O)(=O)c3ccccc3)NC2=O)c([N+](=O)[O-])cc1OC	GDH-TPI counter 43.4
Cc1c(C(=O)Nc2ccc3c(c2)OCCO3)sc2ncnc(N3CCCCC3C)c12 (stereo not drawn)	GDH-TPI counter 31.3
CC1CCCCN1N=Nc1nc2c([nH]1)c(=O)n(C)c(=O)n2C (stereo not drawn)	GDH-TPI counter 39
COc1ccc(N(Cc2cc(=O)[nH]c3ccccc23)C(=O)c2ccco2)cc1	none
Cc1cccc(C(=O)OCC(=O)c2csc(N3CCCCC3)n2)c1[N+](=O)[O-]	GDH-TPI counter 36.4
O=C(CSc1nnc(-c2c[nH]c3ccccc23)o1)N(Cc1ccccc1)c1ccc(F)cc1	none (no result: CCHF vOTU inh)
CCOc1cc(/C=N/NC(=O)c2ccc(N(C)S(=O)(=O)c3ccccc3)cc2)ccc1OC	GDH-TPI counter 42
COc1ccc(-c2cn3cccnc3n2)cc1Br	Mtb FBA inh active
O=C(Nc1ccccc1)c1nc[nH]c1C(=O)NCCNC(=O)c1[nH]cnc1C(=O)Nc1ccccc1	none
Cc1cc(OCC(=O)N[C@@H](Cc2ccccc2)C(=O)O)c2c3c(c(=O)oc2c1)CCC3	Mtb FBA inh 137.1
COc1ccccc1N1CCN(C(=O)CSc2nc(-c3ccco3)cc(C(F)(F)F)n2)CC1	GDH-TPI counter 32
CCOC(CNC(=O)c1cc2c(=O)n(CC)c3ccccc3c2s1)OCC	none
C=CCn1c(O)c(C=NCCN2CCOCC2)c(=O)[nH]c1=S	GDH-TPI counter 48
COc1ccc(-c2nc(C#N)c(NCCCn3ccnc3)o2)cc1OC	Mtb FBA inh active
CC(=O)Oc1c(-c2ccco2)oc2ccccc2c1=O	GDH-TPI counter 43.9
COc1cc(/C=C2/CC/C(=C/c3ccc(O)c(OC)c3)C2=O)ccc1O	GDH-TPI counter 39
CC(C)c1[nH]nc2c1C(c1ccc(F)cc1)N(Cc1ccccc1)C2=O (stereo not drawn)	none (no result: GDH-TPI counter, BH1578 lux ind, Mtb FBA inh)
O=C(N/N=C/C=C/c1ccc2c(c1)OCO2)C(O)c1ccccc1 (stereo not drawn)	GDH-TPI counter 56
Cc1cc(C(=O)NC2CC(C)(C)Cc3c2cnn3-c2ccc(F)cc2)nn1C (stereo not drawn)	none
CN(CC(=O)Nc1ccc(Cl)cc1)C(=O)CNC(=O)c1ccc2c(c1)OCO2	none
O=C(CN1CCCCC1)N/N=C/c1cccc(C(F)(F)F)c1	none
Cc1cc(=O)n2nc(N3CCCC(C(=O)N4CCc5ccccc54)C3)sc2n1 (stereo not drawn)	BH1578 lux ind 16.7 (no result: CCHF vOTU inh)
O=C1CCCc2c1cc(C(=O)NCc1ccco1)c(=O)n2-c1ccc(Cl)cc1	none
Cc1nc(N)nc(-c2ccccc2O)n1	BH1578 lux ind 17
COc1ccc2c(c1)C(C)CC(C)(C)N2C(=O)CSc1nc2ccccc2s1 (stereo not drawn)	none
Cc1nn(-c2ccccc2)c2c1cc1c(=O)n(C)c(=O)nc-1n2-c1ccccc1F	Mtb FBA inh 163.9
COC(=O)[C@]1(Cc2ccccc2)N[C@H](c2ccc(-c3ccccc3)cc2)[C@@H]2C(=O)N(C)C(=O)[C@@H]21	none
COc1cc(/C=C(\CC(=O)O)c2nc3ccccc3s2)cc(OC)c1O	GDH-TPI counter 39
COc1cccc(Oc2nc(-c3ccccc3O)nc3ccccc23)c1	none
CN(C)c1ccc(/C=[N+](\[O-])C2SC(=S)N(C)C2(C)C)cc1 (stereo not drawn)	GDH-TPI counter 34.3
Cn1c(=O)c2[nH]c(C3CCCC3)nc2n(C)c1=O	none
O=c1[nH]c(/C=C\c2cccc(F)c2)nc(O)c1[N+](=O)[O-]	GDH-TPI counter 31
Cc1ccc(NC(=O)Nc2ccc(Cl)cn2)cc1	none
CC(C)(C)N1C(=O)NC(=O)/C(=C\c2ccc3c(c2)CCN3CCCCl)C1=O	GDH-TPI counter 32.4
CN1C(c2ccc(F)cc2)=CS/C1=C(\C#N)c1nnc2n1-c1ccccc1SC2	GDH-TPI counter 34.4
COC(=O)C1CCN(C(=O)CSc2nnc(-c3ccccc3)o2)CC1	none
COc1ccc2[nH]c(=O)c(CN(CCO)C(=O)c3cccs3)cc2c1	none
CCN(CC)C(=O)c1cncc(C(=O)N(CC)CC)c1-c1ccccc1	none
O=C(NCc1ccco1)c1cnc2sccn2c1=O	GDH-TPI counter 32.9
COc1ccccc1[C@H]1C(c2ccccc2)=NN(c2ccccc2)[C@@H]1CO	Mtb FBA inh 79.2 (no result: CCHF vOTU inh)
O=C1NC(=O)/C(=C\c2ccc(Oc3cnccn3)cc2)S1	none
CCOc1ccc(OCC(=O)N2CCC3(CC2)CC(=O)c2ccccc2O3)cc1	none
CCC(C)Sc1ccc(-c2nc3ccc(C)cn3c2NCc2ccccc2)cc1OC (stereo not drawn)	GDH-TPI counter 42, Mtb FBA inh 116 (no result: CCHF vOTU inh)
Nc1cc(C(=O)O)c(Oc2ccc(Cl)cc2Cl)cc1C(=O)O	Mtb FBA inh active
COc1ccc(OC)c(-n2c(N)c(C(=O)NCC3CCCO3)c3nc4ccccc4nc32)c1 (stereo not drawn)	none
COC(=O)c1ccc(Oc2c(C)oc3c(CN4CCN(C)CC4)c(O)ccc3c2=O)cc1	Mtb FBA inh active
CCC(C)c1ccc(NC(=O)C/C(C)=N/NC(=O)c2cnccn2)cc1 (stereo not drawn)	none
CC(=O)Nc1ccc(S(=O)(=O)NCCC(=O)NC(C)c2cccs2)cc1 (stereo not drawn)	none

Screening data from PubChem BioAssay.
